Bioassay records (PubChem BioAssay)
RORgamma inh = qHTS for inhibitors of ROR gamma transcriptional activity; 5.4% of 310,000 active; Drosophila S2 Gal4-RORgamma UAS-luciferase reporter, 20 h; Potency, µM (highest dose often 53.6 µM), most hits filed as inhibitors; AID 2551, 2010; Nuclear receptor ROR-gamma (Mus musculus), P51450; also: nearly all actives have a fitted effect of over 60% in size
Target sequence (P51450 whole entry, looked up, the tested form may be a part): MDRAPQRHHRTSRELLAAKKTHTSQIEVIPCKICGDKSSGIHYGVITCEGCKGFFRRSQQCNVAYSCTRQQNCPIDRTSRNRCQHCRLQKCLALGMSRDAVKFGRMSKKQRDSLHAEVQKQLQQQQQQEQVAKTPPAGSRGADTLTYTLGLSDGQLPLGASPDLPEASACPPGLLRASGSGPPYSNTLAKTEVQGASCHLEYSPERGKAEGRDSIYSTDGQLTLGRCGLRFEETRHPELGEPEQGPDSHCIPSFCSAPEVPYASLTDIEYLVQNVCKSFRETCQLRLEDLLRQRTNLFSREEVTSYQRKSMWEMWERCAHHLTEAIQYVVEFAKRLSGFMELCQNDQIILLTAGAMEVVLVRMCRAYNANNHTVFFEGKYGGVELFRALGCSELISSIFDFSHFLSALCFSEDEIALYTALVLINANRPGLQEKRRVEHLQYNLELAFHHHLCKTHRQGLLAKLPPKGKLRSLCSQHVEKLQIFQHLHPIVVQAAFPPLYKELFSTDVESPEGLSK
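Drosophila S2 cells stably expressing Gal4-DBD/mouse RORγ fusion under metallothionein promoter plus UAS-luciferase; compound 1 h, then 700 uM CuSO4 induction for 20 h at ambient temperature; inhibition read as reduced luminescence.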
DT40 TDP1 CPT = qHTS for Inhibitors of human tyrosyl-DNA phosphodiesterase 1 (TDP1): qHTS in cells in presence of CPT | AID 686979, 2013 | Potency, µM (series often up to 46.2 µM), usual class: inhibitors | 12% of 420,000 active | chicken DT40 Tdp1-/-;hTDP1 cells + 20 nM CPT, ATP luminescence, 48 h; also: nearly all actives have a fitted effect of over 55% in size
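Chicken DT40 Tdp1-/- cells stably complemented with human TDP1 were seeded at 400 cells/well in medium containing 20 nM camptothecin, exposed to pin-transferred compounds, and grown at 37 °C for at least 48 hr. Viability was read as ATP luminescence.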
12-LOX inh = Primary qHTS assay for inhibitors of human arachidonate 12S-lipoxygenase (ALOX12): Round 2 | purified 12hLO, xylenol orange hydroperoxide absorbance | Potency, µM (doses to about 108 µM), most hits filed as inhibitors | 1.1% of 580,000 active | AID 1671190, 2021
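Purified human 12hLO (150 nM final) in 25 mM Hepes, 0.01% Triton X-100, pH 7.0 was preincubated 15 min at room temperature with compound. Then 40 uM arachidonic acid was added, 30 min. Hydroperoxide was read by Fe-XO absorbance ratio 573/405 nm.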
ELG1 DNA repair = qHTS screen for small molecules that inhibit ELG1-dependent DNA repair in human embryonic kidney (HEK293T) cells expressing luciferase-tagged ELG1. HEK293T ELG1-luciferase reporter, luminescence, 16 h; DNA damage induced by 5-fluorouridine. Potency, µM (highest dose often 46.1 µM), actives largely listed as inhibitors. 2.3% of 330,000 active. AID 504467, 2011; also: nearly all actives have a fitted effect of over 55% in size
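5-Fluorouridine DNA damage + compound/DMSO, 2,000 cells/well, 16 h, 37 °C/5% CO2. ONE-Glo, 30 min RT, luminescence. Readout = decrease in reporter signal.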
DT40 TDP1 no CPT = qHTS for Inhibitors of human tyrosyl-DNA phosphodiesterase 1 (TDP1): qHTS in cells in absence of CPT; Potency, µM (titrated, usually from 46.2 µM), hits mostly inhibitors; 15% of 420,000 active; DT40 Tdp1-/- hTDP1 cells, no CPT, ATP luminescence, 48 h; AID 686978, 2013; also: nearly all actives have a fitted effect of over 55% in size
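Growth kinetics read by CellTiter-Glo luminescence after ≥48 hr at 37 °C. Cells: DT40 Tdp1-/- stably carrying human TDP1, 400 per well, compound exposure in the absence of CPT (DMSO vehicle).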
VP16 counter = VP16 counterscreen qHTS for inhibitors of ROR gamma transcriptional activity; AID 2546, 2010; Potency, µM (titrated, usually from 53.6 µM), actives largely listed as inhibitors; Drosophila S2 Gal4-VP16 UAS-luciferase, luminescence, 20 h; 3.5% of 310,000 active;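 also: Gal4-VP16 expression switched on by copper sulfate through the metallothionein promoter; nearly all actives have a fitted effect of over 50% in size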
A number is an active result; . = inactive; ? = inconclusive; / = not tested or not shown; ! = not confirmed by another sample; [ ] = remark or other dose. Most compounds without a hit are left out; they make up all but 15% or so of the library. Calls follow the shape of the dose curve; as a rule, active = well fitted curve in the direction sought with a large enough effect; inconclusive = small, poorly fitted or top-dose-only effect, or another doubt; inactive = no such curve, though single readings can be large; an effect the other way counts as inactive or inconclusive.

SMILES	RORgamma inh	DT40 TDP1 CPT	12-LOX inh	ELG1 DNA repair	DT40 TDP1 no CPT	VP16 counter
CC(C)CNC(=O)CN1CCN(c2nc(C(F)(F)F)nc3ccccc23)CC1	/	/	.	/	/	/
Cc1ccc(NC(=O)COC(=O)COc2cccc3c2OC(C)(C)C3)c(C)c1	/	.	.	.	.	/
COc1ccc(NC(=O)NCc2nc(-c3cccc(Cl)c3)oc2C)cc1	/	/	.	/	/	/
S=C(Nc1ccccc1)Nc1ccccc1-n1cccc1	4.47µM	.	.	.	.	15.8µM
O=C1CC(Sc2nnc(-c3ccccc3O)o2)C(=O)N1c1ccccc1 (centres undefined)	?	4.6µM	.	.	4.6µM	?
O=c1cc2nc(-c3cccs3)nc(SCCOc3ccc(Cl)cc3)n2[nH]1	/	?	.	/	?	/
CN(CC(=O)NC(=O)NCc1cccs1)Cc1cccs1	/	/	.	/	/	/
CCCN(CC1CCOC1)C(=O)Nc1c(F)cccc1F (centres undefined)	/	/	.	/	/	/
CCOCCCNC(=O)c1cc2cc(S(=O)(=O)N(C)C)ccc2n1CC	/	/	.	/	/	/
O=C(NCCC1CCCO1)c1cc(-c2ccccc2)nc2ccccc12 (centres undefined)	/	/	.	/	/	/
COc1cccc(N2CCN(C(=O)c3cc4c(s3)-c3c(C)cccc3OC4)CC2)c1	/	?	.	/	23µM	/
CCN(CC)CC(=O)Nc1ccc(-c2nc3cc(NC(=O)CN(CC)CC)ccc3o2)cc1	.	21µM	.	?	18µM	.
CC(=O)Nc1ccccc1/C=C/c1ccc2c(C)cc(C)c(O)c2n1	7.94µM	?	.	.	16.4µM	7.94µM
COc1ccc2c(COC(=O)c3ccc(F)cc3)cc(=O)oc2c1	/	/	.	/	/	/
COc1cc(C(=O)N(c2cc(C)cc(C)c2)C2C=CS(=O)(=O)C2)cc(OC)c1OC (centres undefined)	/	/	.	/	/	/
COc1cccc(C2CC(=O)Nc3cc(C)c(C)cc32)c1 (centres undefined)	/	?	.	/	15µM	/
Cc1cc(C)c(C#N)c(SCc2cn3c(C)cccc3n2)n1	11µM	.	.	?	.	?
COc1cccc(C(=O)OCc2nc3ccccc3o2)c1	/	/	.	/	/	/
O=C(COC(=O)c1ccco1)Nc1ccc2c(c1)OCCO2	.	.	.	.	.	.
N#CCC(=O)N/N=C/c1cn(Cc2cccc3ccccc23)c2ccccc12	.	5.2µM	.	.	3.7µM	.
COC(=O)c1ccc(Cn2nc(-c3ccc(C)c(C)c3)ccc2=O)cc1	.	?	.	?	?	.
Cc1cccc(Oc2ncc(-c3ccc(Cl)cc3)cn2)c1C	?	?	.	.	21µM	.
COC(=O)c1ccc(CN(C)C(C)C(=O)Nc2cc(C)ccc2C)cc1 (centres undefined)	/	/	.	/	/	/
NC(=O)c1cccc(OCc2coc(-c3cccc(F)c3)n2)c1	/	/	.	/	/	/
c1cncc(-c2nc(NCc3ccc4c(c3)OCO4)c3ccccc3n2)c1	.	?	.	20.6µM	20.6µM	.
SMILES	RORgamma inh	DT40 TDP1 CPT	12-LOX inh	ELG1 DNA repair	DT40 TDP1 no CPT	VP16 counter
COc1ccc(-c2nc(NC3=NCCCCC3)sc2C)cc1	10µM	?	.	.	?	.
Cn1ccnc1C(NC(=O)Nc1ccc(F)cc1)c1ccccc1F (centres undefined)	/	/	.	/	/	/
COc1cccc2c(Nc3ccccc3O)cc(C)nc12	/	/	.	/	/	/
Cc1cc(NC(=O)NCc2nc(-c3ccccc3C)oc2C)ccc1Cl	/	/	.	/	/	/
Cc1cc(C)nc(SCCn2c(N(C)Cc3ccccc3)nc3c2c(=O)n(C)c(=O)n3C)n1	.	?	.	.	?	.
Nc1ccc(Nc2nc(-c3ccncc3)cs2)cc1	?	?	.	?	18µM	?
CCN(C(=O)C(C)Cl)C1CCCCC1 (centres undefined)	/	/	.	/	/	/
CC1(C)Cc2c(c(N3CCOCC3)nc3sc4c(NCCN5CCOCC5)nnnc4c23)CS1	.	?	.	?	12µM	.
S=c1[nH]nc(-c2ccc3ccccc3n2)n1-c1ccc(Cl)cc1	1.12µM	?	.	.	?	1.41µM
Fc1ccc(Nc2cncc(-c3ccsc3)c2)cc1Cl	/	16µM	40µM	/	18µM	/
CCCn1c(SCC(=O)Nc2nc3c(s2)CCCC3)nc2c1c(=O)n(C)c(=O)n2C	.	12µM	.	?	15µM	.
CN(CCn1ccnc1-c1ccc(CO)o1)S(C)(=O)=O	/	/	.	/	/	/
CCC1CCCCN1CCCNC(=O)CCc1cc2cc(OC)ccc2[nH]c1=O (centres undefined)	/	/	.	/	/	/
CCCN1CCCC12Cc1ccccc1CN([S+](=O)([O-])c1ccccc1)C2 (centres undefined)	/	/	.[6.33 µM]	/	/	/
Cn1c(SCC(=O)Nc2ccc3nc(SCC(=O)N4CCCC4)sc3c2)nnc1-c1ccc(N)cc1	.	?	/	8.2µM	?	.
S=C(Nc1ccccc1)Nc1ccccc1C#Cc1ccccc1	11.2µM	/	/	/	/	?
CC(C)CC1C(=O)N(Cc2cn(CC3CCCCC3)nn2)CCS(=O)(=O)N1Cc1ccc(-c2ccc(Cl)c(Cl)c2)cc1 (centres undefined)	/	?	.	/	16.4µM	/
CN(C)/C=C\C(=O)c1ccc(Br)cc1	/	/	4µM	/	/	/
COc1ccc(NC(=O)C2Cc3c(-c4ccc(NC(C)=O)cc4)ccnc3O2)cc1 (centres undefined)	/	?	.	/	16.4µM	/
O=C(Nc1cnc(N2CCC(N3CCCCC3)CC2)c(C(=O)O)c1)c1ccc(Br)cc1	/	.	39.8µM	/	.	/
O=C1N=C(N2CCOCC2)S/C1=C/c1ccc(-c2ccccc2Cl)o1	.	?	.	.	?	.
CNC(=S)Nc1cc(C(F)(F)F)ccc1Cl	.	.	.	.	.	.
CC(C)(O)C(=O)NNC(=S)Nc1cccc(C(F)(F)F)c1	.	.	.	.	.	.
CCN(CC)c1ccc(NC(=O)c2[nH]c(C)c(C(C)=O)c2C)c(C)c1	.	23µM	?	.	18µM	.
CC12CC3CC(C)(C1)CC(C(=O)NC1CCCC1)(C3)C2	/	/	.	/	/	/
COc1cccc(/C=C/C(=O)c2c(C)nn3c4ccccc4n(C)c23)c1OC(C)C	/	/	.	/	/	/
O=C(NC1CCc2nnc(C3CC3)n2CC1)c1cc(C2CC2)[nH]n1 (centres undefined)	/	/	.	/	/	/
CCN(CCO)c1nc(SC)nc2c1sc1nc(-c3ccco3)c3c(c12)CCC3	.	.	/	?	.	.
